tested on: VDR:RXRa (NR concentration 270 nM, RXRa partner concentration 90 nM); test: PBM binding z-score (relative to random genomic background probes); higher = stronger binding; sequences stand for … in GC…GCGATTGACAGCGTAGAATGAAGG
Experimental: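 Protein-binding microarray (Agilent 4x180K custom design, double-stranded 60-nt probes: 5' GC cap, 34-nt variable region, 24-nt constant primer region; full probe sequence given). Purified or IVT nuclear receptor:RXRα heterodimers (3:1 NR:RXRα, mostly 270:90 nM) or homodimers were incubated for 1 h in PBS with 2% milk and no ligand, then detected with Alexa488 antibodies. Fluorescence from o1-orientation probes (~5 replicates averaged) was converted to z-scores against 500 random hg19 background probes. Variable regions are seed direct-repeat (DR0–DR5) sites, all their single-nucleotide variants and half-site ablations.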

Row | Sequence | PBM binding z-score
1 | TAGCCTAGGTCAGATCGGGCCAGTACACGCTATA | 0.906
2 | CCTATTAGTTGACCATAAGGGCAACCGTAGCTCG | 0.674
3 | TCGAGTAGGATAGTCGGGGCATTCAGCCAACATA | -0.319
4 | AATACAGGGTCATCGTAGTCCAGAGTACGCACAG | 5.65
5 | CCTCGGAGGAGAGAAGGTCAGAGCTGTCCGCTTT | 0.722
6 | ATGTGTAGGTTATCGGGTCATTCAGTTTGCGCAT | 5.25
7 | CCTCGGCGGACAACAGGAGGTCAGAGCTGCCAGA | 0.818
8 | ATACCAAGGTGATCGTGAGGTCGTGGATACTAAC | 2.84
9 | TAGCCTGGGTCATTCAGGGGCCAGTATAGAAAGC | 2.82
10 | ATATCTAGGTAACCAAGTTCAGTGAATGCCGAAC | 3.97
11 | ATCTCTAGGTAACAGGTTCAGTGAAAGAGAGGAC | 1.95
12 | GCAGACAGGTGAAACGCAGGTTACTCAGGGTGGC | -0.128
13 | TATTGTAGATCAATAGAGGTTAAGAAAGTGCGCT | 1.91
14 | CAAACTAGGTCAACGGTCAAAGTCGAGCCAACCA | 2.71
15 | GGAACGAGGGCAAAGTTGATAGTATCTGTCGACG | 1.21
16 | CCGACTGGGGCAGAGGTTACCATACTCAGTACGA | 0.52
17 | ATCTGTAGGTAAAGATAGTTCAGTGAATGCAAAT | 0.945
18 | ACTGGGAGGACAAAGGTCAGAGCTACGCCAGTGA | 3.73
19 | GCTAGTTAGTCAGTAAAAGGTCACACACCGGTCG | 3.78
20 | CTCGAAAGGTCGGTTCAGGTGAGTATACGGATAA | 2.71

Row | Sequence | PBM binding z-score
21 | TGTCAAAGTTGAAAGGTAACGTAAGTATCCACAC | 0.996
22 | TAGCCTAGGTCATTAAGGGGCCAGTATAGAAAGC | 2.52
23 | CCTTACGGGTCAACGTTATAGCACGGGTGGTACG | 3.03
24 | TCTCGGAGGACACGAAAGGTCAGACCTCGACATC | 3.52
25 | GCGGCTAGGTCAACTGATGGTCAGCTAAAGCTCG | 1.28
26 | CAAACTAGGTCAAAGTCAAAGTCGGTTTGTGCCA | 2.38
27 | CGTCCAAGGTTAGAGAGGTCAGTGAATGCCGAGT | 5.7
28 | GCTTACGGGTCAAAGGCTATAGCATGAATAGAAT | 3.47
29 | CCAGACAGGTGAGATGGTAACTCAGCCTCGATTA | -0.293
30 | CAAACTAGGACACCGGAAGGTCAAAGTCCGCATG | 3.3
31 | AGAATGAGGATATTAAGATCAGGGAATTGCGGTC | -0.178
32 | GCAAATAGGTAATACAAGGTGAAAGTCCGATTGT | 0.551
33 | ATATGTAGGCTAGCTGGGGTCATTCAGACTAGGC | 4.77
34 | CCAGACAGGTGAGAAGCTAACTCAGCCTCGATTA | -0.228
35 | TCCTATAGGTAAATGCTAGGTGAAAGTCCGATCT | 0.359
36 | ACTAGCAGGCCAAGGGTCACTCCAGATTAGTCCG | 2.32
37 | TCATATAGGTAAAGGTGATAGTCGAACGATATGA | 0.559
38 | ACTTACGGGTCATCGAGGTTATAGCACGCGTATA | 7.51
39 | CTCGAAAGGTCGTGCTCAGGTGCGTATACCAAAC | 3.57
40 | ATCTCGAGGTAAGACTCAGTTCAGTGAAGAACGC | 0.704
